Measured values: the supplement of paper PMC6555819

Assays:
Assay in all cases: PBM binding z-score (relative to random genomic background probes); higher = stronger binding; sequences stand for … in GC…GCGATTGACAGCGTAGAATGAAGG
[1] = tested on: FXR:RXRa (NR concentration 270 nM, RXRa partner concentration 90 nM)
Procedure, shortened: (§1)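 Binding buffer was PBS pH 7.4 with 2% milk, 0.02% Triton X-100, 1 mM DTT, 0.2 mg/mL BSA and 0.4 mg/ml salmon testes DNA. In it, ligand-free nuclear receptor dimers were incubated 1 h on custom Agilent 4×180K protein-binding microarrays carrying double-stranded probes. Antibodies against each partner (one per run) detected binding, and z-scores were calculated against random background probes after regression normalization of scanned fluorescence.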

[2] = tested on: LXRa:RXRa (NR concentration 270 nM, RXRa partner concentration 90 nM)
Procedure, shortened: as §1

[3] = tested on: LXRa homodimer (NR concentration 270 nM)
Procedure, shortened: as §1

[4] = tested on: LXRb:RXRa (NR concentration 270 nM, RXRa partner concentration 90 nM)
Procedure, shortened: as §1

[5] = tested on: LXRb homodimer (NR concentration 270 nM)
Procedure, shortened: as §1

[6] = tested on: PPARa:RXRa (NR concentration 270 nM, RXRa partner concentration 90 nM)
Procedure, shortened: as §1

[7] = tested on: PPARg:RXRa (NR concentration 180 nM, RXRa partner concentration 90 nM)
Procedure, shortened: as §1

[8] = tested on: PPARg:RXRa 270nM:90nM, anti-RXR (NR concentration 270 nM, RXRa partner concentration 90 nM)
Procedure, shortened: as §1

[9] = tested on: PPARg:RXRa 30nM:10nM, anti-RXR (NR concentration 30 nM, RXRa partner concentration 10 nM)
Procedure, shortened: as §1

[10] = tested on: PPARg:RXRa 90nM:30nM, anti-RXR (NR concentration 90 nM, RXRa partner concentration 30 nM)
Procedure, shortened: as §1

| Sequence | PBM binding z-score [1] | PBM binding z-score [2] | PBM binding z-score [3] | PBM binding z-score [4] | PBM binding z-score [5] | PBM binding z-score [6] | PBM binding z-score [7] | PBM binding z-score [8] | PBM binding z-score [9] | PBM binding z-score [10] |
| --- | --- | --- | --- | --- | --- | --- | --- | --- | --- | --- |
| CGAACTAGGTCATAACAGGACAGTGAAGGATGAT | 3.19 | 4.15 | 0.43 | 1.95 | 0.0725 | 4.26 | 6.94 | 6.14 | 3.52 | 5.3 |
| AGAATGAGGTTGCCAAAGATCAGGGAAACGCTTG | 0.0162 | 0.364 | -0.555 | 0.0727 | -0.656 | 0.857 | 0.786 | 0.932 | 0.289 | 0.435 |
| CCGAGTAGGTTATGGGGCATCCAGGCAACGGTGA | 0.103 | 0.375 | -0.312 | 0.332 | -0.509 | 2.36 | 3.95 | 4.52 | 1.97 | 4.17 |
| CCTCGGAGGACAGAAGGTCAGAGCTGTCCGCTTT | 1.38 | 1.63 | -0.0944 | 1.03 | -0.587 | 1.84 | -0.203 | 0.708 | -0.69 | -0.00592 |
| CGTCCAAGGTCATCAGGTCAGTGAAAGCGACGTG | 7.31 | 5.49 | 1.85 | 4.14 | 0.684 | 5.83 | 6.35 | 6.07 | 2.32 | 4.84 |
| ATATGTAGGTTAGGTGGGGTCATTCAGACTAGGC | 5.01 | 6.16 | 3.73 | 5.37 | 2.74 | 5.23 | 5.59 | 5.49 | 2.48 | 4.67 |
| GGAACGAGGGCAACGTTGATAGCATCTGTCGACG | 0.32 | 0.21 | -0.371 | 0.0442 | -0.855 | 1.59 | 1.9 | 1.95 | 0.134 | 1.2 |
| CGGACTGGGGCAGAAAGGTTACCATACCATCCGG | 0.574 | 0.739 | -0.05 | 1.25 | -0.31 | 2.7 | 2.62 | 3.46 | 1.89 | 2.62 |
| CGTCCAAGGTCATAGCAGGTCAGTGAAGACAGAT | 7.63 | 7.02 | 3.65 | 5.58 | 0.842 | 5.85 | 5.23 | 5.24 | 2.03 | 4.17 |
| TCTAGCAGTCCAGAGGGTCACTCAAGAGGTACGG | 0.754 | 0.962 | -0.326 | 1.19 | -1.12 | 2.06 | 0.609 | 1.52 | 2.05 | 1.63 |
| GCTGCTAGGTCAACTGATGGTCAGCTACAGCTCG | 4.25 | 2.91 | 0.26 | 1.97 | 0.014 | 3.65 | 2.65 | 2.9 | 0.862 | 1.99 |
| CCTTACGGGTCACTGACAGGTTGTAGCATTTGGA | 5.1 | 3.61 | 0.156 | 3.17 | -0.356 | 4.93 | 4.26 | 4.06 | 0.971 | 2.97 |
| CGTCCGAGGTCAGAGAGGTCAGTGAATGCCGAGT | 6.42 | 5.78 | 3.42 | 5.43 | 0.406 | 5.62 | 4.63 | 5.26 | 2 | 4.02 |
| ATCTCTAGGTAAAGATAGTTCGGTGAATGCAAAT | 0.128 | 1.18 | 0.268 | 0.0902 | 0.531 | 0.121 | 0.266 | 0.307 | 0.192 | 0.213 |
| CGTCCAAGGTCATAGGAGGGCAGTGAAGACAGAT | 7.39 | 6.11 | 1.55 | 4.12 | 0.284 | 5.68 | 5.29 | 5.19 | 1.85 | 3.99 |
| ACTAGCAGGCCAAGGGTCACCCAAGATTAGTCCG | 3.24 | 2.98 | 0.036 | 2.76 | -0.624 | 5.01 | 8.49 | 7.88 | 6.88 | 9.09 |
| TCTATTAGTTGCAGGGCAACCGACGAGTCCGTTT | 0.562 | 0.804 | 0.147 | 0.702 | 0.559 | 0.736 | -0.219 | 1.62 | 3.41 | 2.38 |
| TGTGCTAGGTCAACGATGGTCAGCTAATCTGCTA | 3.38 | 2.67 | -0.0277 | 1.54 | 0.116 | 3.1 | 2.68 | 2.4 | 0.195 | 1.68 |
| TCTCGGAGGACACGAAAGATCAGAGCTCGACATC | -0.277 | 0.0528 | -0.431 | -0.144 | -0.969 | 0.328 | 0.493 | 0.915 | 2.54 | 1.17 |
| CCGGCTGGGGCATAAGGTTACCATAAGCCAGCCC | -0.0908 | 1.73 | -0.45 | 0.426 | -1.54 | 1.11 | 0.631 | 1.5 | -0.332 | 0.706 |
| CAAACTAGGTCAAGAGGTCAGAGTCCGCTTCCCG | 5.85 | 5.23 | 3.2 | 4.21 | 0.8 | 6.08 | 9.79 | 7.9 | 6.89 | 8.32 |
| CAGACTGGGGCAGAAAGGTTACCATACCATCCGG | 1.11 | 1.5 | -0.0304 | 1.4 | 0.122 | 2.53 | 2.23 | 3.3 | 1.29 | 2.79 |
| ATCTCTAGGTACAGATAGTTCAGTGAATGCAAAT | 0.079 | 0.141 | 0.396 | 0.242 | 0.548 | 0.12 | 0.349 | 0.108 | 0.29 | 0.33 |
| GCGTCTGGGGCAAAGCAGGTTACCATAAGGTTGG | 0.56 | 0.162 | -0.429 | 0.26 | -0.82 | 1.26 | 0.532 | 0.46 | -0.355 | 0.0417 |
| CGACCTAGGTCAGAACAGGACAGTGAAGGATGAT | 2.95 | 1.5 | 0.143 | 1.08 | -0.535 | 2.08 | 1.55 | 1.2 | -0.0187 | 0.682 |
